Measurements from the supplement of paper PMC6555819.

What follows are sequences tested on VDR:RXRa (NR concentration 270 nM, RXRa partner concentration 90 nM) (assay: PBM binding z-score (relative to random genomic background probes); higher = stronger binding; sequences stand for … in GC…GCGATTGACAGCGTAGAATGAAGG).
Protocol: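 Protein-binding microarray (Agilent 4x180K custom design, double-stranded 60-nt probes: 5' GC cap, 34-nt variable region, 24-nt constant primer region; full probe sequence given). Purified or IVT nuclear receptor:RXRα heterodimers (3:1 NR:RXRα, mostly 270:90 nM) or homodimers were incubated for 1 h in PBS with 2% milk and no ligand, then detected with Alexa488 antibodies. Fluorescence from o1-orientation probes (~5 replicates averaged) was converted to z-scores against 500 random hg19 background probes. Variable regions are seed direct-repeat (DR0–DR5) sites, all their single-nucleotide variants and half-site ablations.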

Sequence	PBM binding z-score
AGTAGCAGGCCAAGTTTGGGTCACTCAAACAAAG	0.609
TCTTGTAGATCATTAGAGGTTAAGAAAGTGCGCT	2.09
ATCTCTAGGTAAGACTCAGTTCTGTGAAGAACGC	0.069
TCTTGTAGATCAATGGTTAAGAAAGCCGAAGCCT	0.403
TCATATAGGTAAAGGTGAAAATCGAACGATATGA	0.688
CCTCCAAGGTCAAGGTCAGTGAAAGAGACTCGAA	4.69
ATACCAAGGTGATCCTGAGGTCGTTGATACTAAC	3.42
ATCTCAAGGTAAAGTTCAGTGAAAGATCGATAGA	1.8
TGTCAAAGTTCAAAGGTAAGGTAAGTATCCACAC	4.95
GATACAGGGTCAAGGCCAGAGAACGCGTATTGAT	3.99
AGAATGAGGTTATACGTAGATCAGGGACGAAAGT	1.46
CCTAGTTGGTCAGGAGGTCACACTCCGGATATGA	3.82
CAAACTAGGTCAACAGGTCAAAGTCCGCTTCCCG	4.87
CGAACTAGGTCAAGGACAGTTAATCTCCGCACGC	1.6
ACAATGAGGTTACCAAAGATCAGGGAAACGCTTG	1.68
ATATGTAGGTTAGCAGGGGTCATTCAGACTAGGC	6.33
CCTACTGGGCCATTCAGAAGTCATTGATCATATG	-0.356
GGAACGAGGGCAAGTTGCTAGCAGAGTTTGATGG	0.604
CGTCCAAGGTGAAAGGTCAGTGAAGAGATGACGG	3.69
CGTCAAAGTTCACGGTAACGTAACAGAAAGCAGC	4.74

Sequence	PBM binding z-score
CCAGACAGGTGAACGGTAACTCAGTCTGGTACGC	-0.205
CCTACTGGGCCACGAAAGGTCATGGATTCAGTGA	4.1
CTCGAAAGGTCGTACTCAGGTGAGTATACCAAAC	3.52
GCTAGTTGGTCAGTAAAAGGTCACACAACGGTCG	4.19
ACTAGCAGGCCAAGTTTTGGTCACTCAAACAAAG	-0.348
TCTTGTAGATCAAAGGTTCAGAAAGCCGAAGCCT	1.47
ATCGCTAGGTAAAGATAGTTCAGTGAATGCAAAT	0.0952
TGTCAAAGTTCAAGGGTAACGTAAGTATCCACAC	4.26
AACTCTAGGTAAAGTTCAGTGAAAGATCGATAGA	1.15
CCTACTGGGCCATTCAGAGGTCATTTATCATATG	3.73
GATACAGGGTCAGCTGGAGGCCAGAGTATGGAAA	3.29
CGTCAAAGTTCAATTAAGGTAACGTAAAGCACGC	3.98
GCGCGGAGGACAAGGTCAGAGCTTTGTCCGTAGA	1.4
GCATATAGGTCATACAAGGTGAAAGTCCGATTGT	4.55
TCTGCTAGGTCAACCATGGTCAGCTAATCTGCTA	2.27
TCATGTAGATCAGCAGGTTAAGAAAGCTGGCCAA	0.442
CGAACGAGGGCATGAGTTGATAGCGAATGCCGAT	1.21
AGAACGAGGGCACGCTGAGTTGATAGGAGAGTAG	2.04
TCATATAGGTAAAAGGGGAAAGTCGGTGTGGTAA	0.861
CGAATTAGGTCATCCAGGACAGTGAATACATTGA	5.04
